The target of assay [1] is Ribosomal protein S6 kinase alpha-6 (Homo sapiens) (UniProt Q9UK32). Particulars: at 1 µM.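 Also: each value is a mean inhibition of RSK4 from a GSK PKIS panel screen.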
The target in assay [2] is T1, Serine/threonine-protein kinase Sgk1 (Homo sapiens) (UniProt O00141).
T1 sequence (whole entry): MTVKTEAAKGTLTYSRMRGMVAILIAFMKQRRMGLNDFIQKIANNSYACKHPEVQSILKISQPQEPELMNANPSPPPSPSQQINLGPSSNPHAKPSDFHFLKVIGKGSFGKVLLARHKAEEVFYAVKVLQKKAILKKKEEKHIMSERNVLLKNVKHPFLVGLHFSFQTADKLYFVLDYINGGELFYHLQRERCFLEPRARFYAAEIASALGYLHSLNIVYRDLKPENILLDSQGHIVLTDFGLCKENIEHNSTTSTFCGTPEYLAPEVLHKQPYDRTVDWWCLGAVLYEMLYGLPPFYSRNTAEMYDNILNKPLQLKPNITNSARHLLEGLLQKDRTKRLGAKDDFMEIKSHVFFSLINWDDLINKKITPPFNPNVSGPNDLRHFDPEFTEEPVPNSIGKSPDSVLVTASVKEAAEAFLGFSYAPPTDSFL
Particulars: at 0.1 µM.

The target of assay [3] is T1, Serine/threonine-protein kinase Sgk1 (Homo sapiens). Particulars: at 1 µM.
Assay [4] addresses T2, Serine/threonine-protein kinase Sgk2 (Homo sapiens) (UniProt Q9HBY8).
T2 sequence (whole entry): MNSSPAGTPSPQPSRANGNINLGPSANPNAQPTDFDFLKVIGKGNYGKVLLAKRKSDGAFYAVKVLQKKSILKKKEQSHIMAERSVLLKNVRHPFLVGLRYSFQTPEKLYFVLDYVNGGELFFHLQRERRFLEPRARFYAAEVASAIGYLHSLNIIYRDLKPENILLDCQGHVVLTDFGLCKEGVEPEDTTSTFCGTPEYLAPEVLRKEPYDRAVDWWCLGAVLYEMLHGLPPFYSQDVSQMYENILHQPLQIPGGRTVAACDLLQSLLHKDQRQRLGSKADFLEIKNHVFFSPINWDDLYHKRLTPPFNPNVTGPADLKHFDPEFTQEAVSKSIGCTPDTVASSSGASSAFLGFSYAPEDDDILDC
Conditions: at 0.1 µM.

Assay [5] deals with T2, Serine/threonine-protein kinase Sgk2 (Homo sapiens). Particulars: at 1 µM.
Assay [6] addresses T3, Serine/threonine-protein kinase Sgk3 (Homo sapiens) (UniProt Q96BR1).
T3 sequence (whole entry): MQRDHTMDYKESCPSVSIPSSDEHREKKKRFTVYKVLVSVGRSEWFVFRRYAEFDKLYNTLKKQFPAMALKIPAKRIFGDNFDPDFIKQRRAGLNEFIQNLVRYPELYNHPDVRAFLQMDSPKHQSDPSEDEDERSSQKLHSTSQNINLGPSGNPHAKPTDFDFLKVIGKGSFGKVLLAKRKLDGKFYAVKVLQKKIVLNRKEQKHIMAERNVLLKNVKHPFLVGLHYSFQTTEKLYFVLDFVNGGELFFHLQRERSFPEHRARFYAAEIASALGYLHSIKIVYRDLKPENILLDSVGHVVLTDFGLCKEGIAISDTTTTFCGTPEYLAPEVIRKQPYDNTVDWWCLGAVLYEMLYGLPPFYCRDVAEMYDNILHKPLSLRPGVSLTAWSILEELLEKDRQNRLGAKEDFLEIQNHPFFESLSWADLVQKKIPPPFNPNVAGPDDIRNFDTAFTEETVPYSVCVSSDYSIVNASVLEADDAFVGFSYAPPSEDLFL
Particulars: at 0.1 µM.

Assay [7] deals with T3, Serine/threonine-protein kinase Sgk3 (Homo sapiens). Conditions: at 1 µM.
The target of assay [8] is 5'-AMP-activated protein kinase catalytic subunit alpha-1 (Homo sapiens) (UniProt Q13131). Particulars: at 0.1 µM.
Chain of 5'-AMP-activated protein kinase catalytic subunit alpha-1 (Homo sapiens) (Q13131 whole entry, looked up): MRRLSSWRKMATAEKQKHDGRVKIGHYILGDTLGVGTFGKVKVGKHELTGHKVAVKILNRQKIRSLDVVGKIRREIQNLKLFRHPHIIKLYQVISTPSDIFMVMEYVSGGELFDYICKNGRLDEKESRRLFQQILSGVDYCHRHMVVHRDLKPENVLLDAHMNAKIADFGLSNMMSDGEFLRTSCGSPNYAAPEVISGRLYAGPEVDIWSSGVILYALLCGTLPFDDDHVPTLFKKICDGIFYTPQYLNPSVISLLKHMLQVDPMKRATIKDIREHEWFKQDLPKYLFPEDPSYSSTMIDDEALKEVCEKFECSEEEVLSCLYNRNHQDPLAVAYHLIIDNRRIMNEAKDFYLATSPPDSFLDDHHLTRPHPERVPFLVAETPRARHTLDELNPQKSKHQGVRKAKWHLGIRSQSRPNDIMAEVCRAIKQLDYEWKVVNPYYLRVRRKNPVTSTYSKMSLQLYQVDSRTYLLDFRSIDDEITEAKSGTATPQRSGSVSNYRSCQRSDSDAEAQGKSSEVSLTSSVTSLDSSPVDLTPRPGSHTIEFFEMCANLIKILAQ
Assay [9] has the same target. Conditions: at 1 µM.
Assay [10] addresses 5'-AMP-activated protein kinase catalytic subunit alpha-2 (Homo sapiens) (UniProt P54646). Particulars: at 0.1 µM.
Assay [11] shares this target. Particulars: at 1 µM.
Assay [12] concerns the target T4, NUAK family SNF1-like kinase 1 (Homo sapiens) (UniProt O60285).
T4 sequence (whole entry): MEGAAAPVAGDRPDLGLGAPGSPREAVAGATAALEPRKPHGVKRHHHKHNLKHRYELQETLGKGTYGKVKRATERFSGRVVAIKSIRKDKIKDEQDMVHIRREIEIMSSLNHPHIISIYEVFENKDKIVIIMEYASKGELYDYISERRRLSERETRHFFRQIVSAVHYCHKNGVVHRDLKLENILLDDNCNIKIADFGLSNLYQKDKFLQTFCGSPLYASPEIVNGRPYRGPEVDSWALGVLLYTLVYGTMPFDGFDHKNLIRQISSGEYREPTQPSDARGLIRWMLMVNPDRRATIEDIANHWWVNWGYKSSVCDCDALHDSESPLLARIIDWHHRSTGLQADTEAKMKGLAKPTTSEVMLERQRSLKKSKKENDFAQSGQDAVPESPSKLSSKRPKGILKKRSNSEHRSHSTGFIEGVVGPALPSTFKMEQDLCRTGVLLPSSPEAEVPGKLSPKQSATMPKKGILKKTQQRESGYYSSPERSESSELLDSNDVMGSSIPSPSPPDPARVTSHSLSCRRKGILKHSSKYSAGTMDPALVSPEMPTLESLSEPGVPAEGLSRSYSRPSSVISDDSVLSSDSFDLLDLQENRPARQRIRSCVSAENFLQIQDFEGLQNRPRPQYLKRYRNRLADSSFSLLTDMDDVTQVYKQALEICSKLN
Conditions: at 0.1 µM.

The target of assay [13] is T4, NUAK family SNF1-like kinase 1 (Homo sapiens). Conditions: at 1 µM.
Assay [14] concerns the target T5, Serine/threonine-protein kinase BRSK1 (Homo sapiens) (UniProt Q8TDC3).
T5 sequence (whole entry): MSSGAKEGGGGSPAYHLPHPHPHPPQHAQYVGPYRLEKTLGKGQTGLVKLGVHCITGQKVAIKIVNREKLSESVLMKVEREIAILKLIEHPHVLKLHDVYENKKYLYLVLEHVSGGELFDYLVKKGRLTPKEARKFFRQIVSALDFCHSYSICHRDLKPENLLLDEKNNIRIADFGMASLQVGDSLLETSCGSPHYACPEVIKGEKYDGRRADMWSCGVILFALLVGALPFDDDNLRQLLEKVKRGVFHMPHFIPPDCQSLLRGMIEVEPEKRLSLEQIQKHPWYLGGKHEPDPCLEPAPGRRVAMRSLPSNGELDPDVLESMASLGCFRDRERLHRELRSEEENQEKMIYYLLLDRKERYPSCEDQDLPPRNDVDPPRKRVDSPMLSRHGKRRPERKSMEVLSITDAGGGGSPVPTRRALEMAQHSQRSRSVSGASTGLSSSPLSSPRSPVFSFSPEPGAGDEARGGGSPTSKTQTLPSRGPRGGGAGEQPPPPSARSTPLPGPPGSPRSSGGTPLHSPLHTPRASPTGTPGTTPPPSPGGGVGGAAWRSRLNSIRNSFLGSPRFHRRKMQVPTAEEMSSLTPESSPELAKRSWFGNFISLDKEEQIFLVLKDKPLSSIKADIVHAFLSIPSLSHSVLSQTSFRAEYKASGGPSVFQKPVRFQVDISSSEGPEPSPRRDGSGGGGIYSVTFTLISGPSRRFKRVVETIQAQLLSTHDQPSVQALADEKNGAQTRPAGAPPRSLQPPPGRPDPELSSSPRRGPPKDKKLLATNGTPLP
Conditions: at 0.1 µM.

In assay [15] the target is T5, Serine/threonine-protein kinase BRSK1 (Homo sapiens). Conditions: at 1 µM.
Assay [16] deals with T6, Serine/threonine-protein kinase BRSK2 (Homo sapiens) (UniProt Q8IWQ3).
T6 sequence (whole entry): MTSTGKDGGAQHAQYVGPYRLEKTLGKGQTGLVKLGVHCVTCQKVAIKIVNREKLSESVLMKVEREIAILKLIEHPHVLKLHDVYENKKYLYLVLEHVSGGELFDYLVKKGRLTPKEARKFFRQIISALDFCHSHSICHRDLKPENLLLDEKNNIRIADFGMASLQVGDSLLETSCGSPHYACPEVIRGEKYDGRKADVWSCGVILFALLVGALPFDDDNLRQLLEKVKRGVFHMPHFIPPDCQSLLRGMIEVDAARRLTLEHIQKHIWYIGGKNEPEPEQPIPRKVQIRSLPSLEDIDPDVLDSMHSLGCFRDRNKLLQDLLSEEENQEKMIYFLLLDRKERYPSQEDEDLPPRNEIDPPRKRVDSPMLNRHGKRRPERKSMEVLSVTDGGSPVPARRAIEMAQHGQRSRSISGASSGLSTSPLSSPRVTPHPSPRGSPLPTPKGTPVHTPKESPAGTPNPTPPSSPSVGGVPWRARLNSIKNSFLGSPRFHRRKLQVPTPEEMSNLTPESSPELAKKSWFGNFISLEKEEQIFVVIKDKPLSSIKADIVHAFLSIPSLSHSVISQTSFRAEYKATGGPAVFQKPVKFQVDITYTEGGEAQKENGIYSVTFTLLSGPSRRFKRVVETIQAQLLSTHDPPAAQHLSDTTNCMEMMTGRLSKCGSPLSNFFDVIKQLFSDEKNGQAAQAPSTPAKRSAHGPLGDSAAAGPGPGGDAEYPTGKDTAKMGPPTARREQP
Conditions: at 0.1 µM.

Assay [17] deals with T6, Serine/threonine-protein kinase BRSK2 (Homo sapiens). Conditions: at 1 µM.
For assay [18], the target named is Calcium/calmodulin-dependent protein kinase type 1D (Homo sapiens) (UniProt Q8IU85). Conditions: at 0.1 µM.
Chain of Calcium/calmodulin-dependent protein kinase type 1D (Homo sapiens) (Q8IU85 whole entry, looked up): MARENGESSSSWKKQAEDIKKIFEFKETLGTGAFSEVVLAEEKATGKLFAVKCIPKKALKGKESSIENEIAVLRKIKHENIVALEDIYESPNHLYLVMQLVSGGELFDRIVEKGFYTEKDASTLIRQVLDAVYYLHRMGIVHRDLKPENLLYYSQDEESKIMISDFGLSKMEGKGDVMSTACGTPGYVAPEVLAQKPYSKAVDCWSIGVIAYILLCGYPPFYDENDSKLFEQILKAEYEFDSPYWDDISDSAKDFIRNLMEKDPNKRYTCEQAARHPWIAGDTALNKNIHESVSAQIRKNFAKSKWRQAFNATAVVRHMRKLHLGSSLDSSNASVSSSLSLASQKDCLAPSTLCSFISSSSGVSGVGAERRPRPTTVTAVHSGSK
Assay [19] shares this target. Particulars: at 1 µM.
Assay [20] deals with Calcium/calmodulin-dependent protein kinase type II subunit alpha (Homo sapiens) (UniProt Q9UQM7). Conditions: at 0.1 µM.
Chain of Calcium/calmodulin-dependent protein kinase type II subunit alpha (Homo sapiens) (Q9UQM7 whole entry): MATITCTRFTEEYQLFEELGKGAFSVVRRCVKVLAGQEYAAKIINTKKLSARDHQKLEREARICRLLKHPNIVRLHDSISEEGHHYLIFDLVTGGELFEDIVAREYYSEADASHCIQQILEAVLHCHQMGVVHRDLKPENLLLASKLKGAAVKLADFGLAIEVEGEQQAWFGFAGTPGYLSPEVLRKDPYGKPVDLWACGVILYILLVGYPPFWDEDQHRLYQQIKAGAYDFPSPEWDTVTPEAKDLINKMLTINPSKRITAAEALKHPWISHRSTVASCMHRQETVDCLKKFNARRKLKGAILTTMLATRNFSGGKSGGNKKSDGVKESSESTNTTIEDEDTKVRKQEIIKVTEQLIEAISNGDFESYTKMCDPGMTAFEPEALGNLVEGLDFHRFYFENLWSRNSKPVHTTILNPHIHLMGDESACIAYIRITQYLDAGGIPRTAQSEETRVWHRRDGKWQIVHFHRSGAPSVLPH

The values that follow come from ChEMBL document CHEMBL1961873, “Compounds: GSK PKIS; Assays: Nanosyn kinase panel” (2012).

Chain of Ribosomal protein S6 kinase alpha-6 (Homo sapiens) (Q9UK32 whole entry): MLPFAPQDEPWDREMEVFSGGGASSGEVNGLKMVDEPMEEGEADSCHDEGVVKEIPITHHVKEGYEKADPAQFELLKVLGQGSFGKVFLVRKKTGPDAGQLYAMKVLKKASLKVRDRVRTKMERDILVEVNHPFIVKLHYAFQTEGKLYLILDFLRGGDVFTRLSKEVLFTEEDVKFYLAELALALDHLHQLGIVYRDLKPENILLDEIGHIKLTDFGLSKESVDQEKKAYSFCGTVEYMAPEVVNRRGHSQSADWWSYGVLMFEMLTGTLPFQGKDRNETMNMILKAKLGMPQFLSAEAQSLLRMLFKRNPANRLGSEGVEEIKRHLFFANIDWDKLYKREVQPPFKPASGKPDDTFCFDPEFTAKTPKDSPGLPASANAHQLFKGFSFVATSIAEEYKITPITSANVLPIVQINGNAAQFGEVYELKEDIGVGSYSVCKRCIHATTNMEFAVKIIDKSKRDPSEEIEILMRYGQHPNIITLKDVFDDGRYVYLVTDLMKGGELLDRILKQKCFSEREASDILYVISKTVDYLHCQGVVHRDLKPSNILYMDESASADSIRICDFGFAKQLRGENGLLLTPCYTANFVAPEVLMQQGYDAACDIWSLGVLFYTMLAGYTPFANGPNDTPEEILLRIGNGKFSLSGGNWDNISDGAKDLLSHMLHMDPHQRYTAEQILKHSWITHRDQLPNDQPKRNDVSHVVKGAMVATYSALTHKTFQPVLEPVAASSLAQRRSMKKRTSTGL
Chain of 5'-AMP-activated protein kinase catalytic subunit alpha-2 (Homo sapiens) (P54646 whole entry, looked up): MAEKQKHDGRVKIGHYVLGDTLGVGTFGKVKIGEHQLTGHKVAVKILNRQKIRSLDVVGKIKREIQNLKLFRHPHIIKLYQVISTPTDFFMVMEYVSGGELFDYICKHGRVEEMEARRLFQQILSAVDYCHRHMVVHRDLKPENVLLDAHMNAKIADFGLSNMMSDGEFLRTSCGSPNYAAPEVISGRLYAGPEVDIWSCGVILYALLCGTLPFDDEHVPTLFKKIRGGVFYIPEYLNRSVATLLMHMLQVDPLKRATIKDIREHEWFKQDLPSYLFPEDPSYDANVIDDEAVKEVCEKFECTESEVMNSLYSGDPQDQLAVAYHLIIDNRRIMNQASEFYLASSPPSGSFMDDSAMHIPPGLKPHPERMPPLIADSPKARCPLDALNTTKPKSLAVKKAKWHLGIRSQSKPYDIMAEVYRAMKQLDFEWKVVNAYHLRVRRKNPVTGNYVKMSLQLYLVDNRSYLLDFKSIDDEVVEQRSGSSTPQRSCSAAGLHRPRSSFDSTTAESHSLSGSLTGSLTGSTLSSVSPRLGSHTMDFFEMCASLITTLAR

By inhibition is commonly meant the relative decrease from the control value, in per cent. On to `COC(=O)c1sc(-n2cnc3cc(OC)c(OC)cc32)cc1OCc1ccccc1C(F)(F)F`, for which the inhibition in [1] stood at 1.66%; in assay [2] it was 2.5%; in [3], 4.04%; in assay [4], 1.44%; in assay [5], 1.94%; in assay [6], 2.58%. The inhibition in [7] was 1.46%; in assay [8] it was 3.84%; in [9], 8.18%; in [10], -0.41%; in assay [11] it was 5.51%; in assay [12], 18.4%. Moreover, the inhibition in assay [13] worked out at 47.1%; in assay [14], 0.92%; in assay [15], 2.12%; in assay [16] it was 2.43%; in assay [17], 4.63%; in assay [18], 0.66%. Besides, the inhibition in assay [19] was 2.52%; in assay [20] it was 5.18%.
With `CCn1cc(-c2ccnc3[nH]ccc23)c(-c2cccc(NC(=O)Nc3ccc(OCc4ccccc4)cc3)c2)n1`, the inhibition in assay [1] is -1.2%; in [2], 0.59%; in assay [3], -1.2%; in [4], -1.32%; in [5], -1.47%; in [6], -0.3%. Also, the inhibition in assay [7] was -0.15%; in assay [8], 1.13%; in [9] it was 1.82%; in assay [10] it was 0.63%; in [11] it was 2.24%; in assay [12], -0.37%. The inhibition in assay [13] is 1.67%; in assay [14], -0.66%; in [15], 3.32%; in assay [16], 1.2%; in assay [17], 0.5%; in assay [18] it was 1.03%. In addition, the inhibition in assay [19] turned out to be 4.92%; in assay [20], 1.2%.
With `Cc1ccc(O)cc1Nc1ccnc2cc(-c3ccccn3)ccc12`, the inhibition in assay [1] worked out at 1.1%; in [2], 3.35%; in [3], 0.75%; in assay [4], 4.28%; in assay [5], 0.49%; in assay [6] it was 4.38%. Also, the inhibition in assay [7] amounted to 1.94%; in assay [8], 4.22%; in assay [9] it was 4.05%; in assay [10] it was 1.74%; in [11], 6.05%; in assay [12] it was 4.17%. Besides, the inhibition worked out at 7.44% in assay [13]; 3.63% in assay [14]; 5.99% in assay [15]; 3.25% in assay [16]; 3.89% in assay [17]; 1.22% in [18]. Moreover, the results for the inhibition in [19] and in assay [20] were 1.32% and 6.72%, respectively.
In the case of `c1cc(-c2cnn3nc(N4CCOCC4)ccc23)nc(NC2CC2)n1`, the inhibition was 10.5% in assay [1]; 2.27% in assay [2]; 3.4% in [3]; 9.24% in assay [4]; 9.02% in [5]; 4.38% in [6]. The inhibition in assay [7] was 2.23%; in assay [8], 4.11%; in assay [9], 6.88%; in [10], -0.07%; in assay [11], 7.62%; in [12], 5.42%. The inhibition in [13] was 25.6%; in [14] it was 2.4%; in assay [15] it was 6.62%; in assay [16], 3.67%; in [17], 7.84%; in assay [18] it was 1.69%. The inhibition came out at 2.68% in assay [19] and 4.7% in assay [20].
